Experimental data taken from PubChem BioAssay AID1021 (Emory University Molecular Libraries Screening Center, 2008).
Hit rate of the full screen: of about 220,000 compounds, about 2,100 (0.95%) were called active. Only a selection was taken, and actives are over-represented in it overall. A number with no mark means an inactive call.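 How the source made its calls: active means compounds that cut the binding signal by more than half at the single screening dose; inactive means the rest.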

Molecular target: Induced myeloid leukemia cell differentiation protein Mcl-1 (Homo sapiens) (UniProt Q07820)
Sequence (Q07820 whole entry, looked up): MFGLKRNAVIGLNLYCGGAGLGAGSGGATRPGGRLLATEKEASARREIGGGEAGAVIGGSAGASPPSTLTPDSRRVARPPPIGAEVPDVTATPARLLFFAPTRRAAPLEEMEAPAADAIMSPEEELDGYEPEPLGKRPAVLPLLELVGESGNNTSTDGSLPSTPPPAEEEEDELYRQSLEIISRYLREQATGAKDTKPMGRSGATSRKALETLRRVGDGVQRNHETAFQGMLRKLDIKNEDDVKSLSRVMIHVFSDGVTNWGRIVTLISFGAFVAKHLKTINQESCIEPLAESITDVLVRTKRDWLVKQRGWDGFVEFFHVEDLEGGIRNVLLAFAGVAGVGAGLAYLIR
Assay: disruptors of Mcl-1 and Bid BH3 peptide – biochemical, TR-FRET, 1536-well, primary screen (AID 1021);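 further: His-tagged Mcl-1 with europium anti-His antibody binding Bid BH3 peptide; 0% = Mcl-1 plus peptide wells and 100% = peptide-only wells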
Conditions: TR-FRET Mcl-1/Bid-Dy647 peptide binding, at 21.7 µM, hits give high values

| SMILES | inhibition |
| --- | --- |
| CCOC(=O)Nc1ccc(NC(=O)OCC)cc1 | -26.4% |
| Oc1ccccc1N1CCN(c2ncnc3sc(-c4ccccc4)cc23)CC1 | -18.1% |
| COc1cccc(/C=N/Nc2cc(C)nc(-c3ccccc3O)n2)c1O | -54.1% |
| CC1=CC2=NC(=O)CC(C)(C(=O)N(CC(=O)NC(C)(C)C)Cc3ccccc3)N2C=C1 (stereo not drawn) | -15.8% |
| CC(C)C[C@H](CO)Nc1nc(N(C)c2cccc(Cl)c2)c2ncn(C(C)C)c2n1 | -56.4% |
| O=C(Nc1ccc2c(c1)C(=O)OC2)Nc1cccc2ccccc12 | -19.5% |
| CC(=O)NC(CC(=O)O)c1ccc(F)cc1 (stereo not drawn) | -2.56% |
| O=[N+]([O-])c1cccc(C2=NCCS2)c1 | -9.78% |
| CCNC(=S)N1CCN(c2ncccn2)CC1 | -29.3% |
| O=C(Oc1cccnc1)c1cc2ccccc2oc1=O | 19.8% |
| Cc1nc2nc[nH]n2c(=O)c1C/C=C/c1ccccc1 | -22.4% |
| Cc1ccc(C)c(SCc2nc3sc(C(=O)O)c(C)c3c(=O)[nH]2)c1 | -24.1% |
| COc1ccc2nc(NC(=O)NC3CCCCC3)sc2c1 | -6.76% |
| CS(=O)(=O)c1ccc2nc(NC(=O)c3ccc(N4CCCC4=O)cc3)sc2c1 | -53.4% |
| Cc1ccc(-c2cc(C(=O)NN)n[nH]2)o1 | -33.4% |
| CCOC(=O)CNC(=O)CSc1nnc(COc2ccc(Cl)cc2)n1CC | 59% (active) |
| O=C(Oc1cccc(N2C(=O)C3C4c5ccccc5C(c5ccccc54)C3C2=O)c1)c1ccco1 (stereo not drawn) | 92% (active) |
| CCc1cc2c(N3CCN(c4nnc(CC)s4)CC3)ncnc2s1 | 56.7% (active) |
| COc1ccc(Nc2ncnc3sc(-c4ccccc4)cc23)c(OC)c1 | -15% |
| CCC(CC)C(=O)N1CC(=O)Nc2ccc(Br)cc2C1c1ccccc1 (stereo not drawn) | -3.97% |
| O=S(=O)(Nc1n[nH]c(C(F)(F)F)n1)c1ccccc1 | -11.3% |
| O=C(O)CSCC(=O)Nc1cccc(C(F)(F)F)c1 | -0.04% |
| Cc1ccc(S(=O)(=O)c2ccc(Cl)cc2)cc1S(=O)(=O)NC(C(=O)O)C(C)C (stereo not drawn) | 4.83% |
| CCS(=O)(=O)c1ccc2c(c1)N(S(=O)(=O)c1ccccc1)CC(C(=O)O)O2 (stereo not drawn) | 52.3% (active) |

| SMILES | inhibition |
| --- | --- |
| CCOc1ccc(N=C2SC(C(=O)O)CC(=O)N2C)cc1 (stereo not drawn) | 3.39% |
| O=C(CSc1nc2ccccc2o1)N/N=C/c1ccccc1C(=O)O | -19.1% |
| CSc1nc(C)cc(SC(C(C)=O)C(=O)Nc2ccccc2)n1 (stereo not drawn) | -18.3% |
| CN(C)c1ccc(Nc2c3c4c(cccc4n(C)c2=O)C(=O)c2ccccc2-3)cc1 | 59.4% (active) |
| COC(=O)c1cc(=O)n(-c2c(Cl)cc(C(F)(F)F)cc2Cl)[nH]1 | -6.09% |
| COc1ccc(CCNc2cc(C)nc3c(-c4ccc(Cl)cc4)c(C)nn23)cc1OC | 5.91% |
| Cc1cc(C)c(C2C3=C(Nc4c2c(C)nn4-c2ccccn2)c2ccccc2C3=O)c(C)c1 (stereo not drawn) | -27.1% |
| Cc1ccc(C(=O)OC2=CC(=O)CC(C)(C)C2)cc1 | 89.4% (active) |
| Nc1nnn(CC(=O)N/N=C/c2ccccc2)n1 | -50.3% |
| Cc1c(/C=N/N2C(=O)C3C4C=CC(C4)C3C2=O)c2ccccc2n1C (stereo not drawn) | 59.1% (active) |
| CC(OC(=O)c1ccc(NS(=O)(=O)c2ccc3[nH]c(=O)[nH]c3c2)cc1)C(=O)Nc1cccc(Cl)c1Cl (stereo not drawn) | -92.2% |
| O=C(OCc1nc2ccccc2[nH]1)C1CCCCC1 | -17.4% |
| Cc1cccc(NC(=S)NC23CN4CN(CN(C4)C2)C3)c1 | -75.3% |
| COc1ccc(OC)c(Nc2nc3ccccc3n3cnnc23)c1 | -7.62% |
| CCc1ccccc1N1CN(Cc2ccco2)CNC1=S | -26.9% |
| O=C(O)c1ccc(NS(=O)(=O)c2cccc3nsnc23)cc1 | 101% (active) |
| CNS(=O)(=O)c1ccc(N2CCCC2=O)c([N+](=O)[O-])c1 | -4.05% |
| CCOC(=O)c1cnc(COc2ccccc2Cl)[nH]c1=O | 7.19% |
| O=C(NCc1ccc2c(c1)OCO2)c1sccc1Br | -8.46% |
| COc1ccc2c(c1)C(C)=CC(C)(C)N2C(=O)CNCc1ccc2c(c1)OCO2 | 62% (active) |
| Oc1ccc(-c2nncn2-c2ccccc2)cc1 | -19.8% |
| CN(C)/C=C(/C(=O)c1ccccc1Cl)S(C)(=O)=O | -0.7% |
| CCOC(=O)c1cc2c(=O)[nH]c(C(Cl)(Cl)Cl)nc2o1 | 52% (active) |
| Nc1c(Cl)cc(S(N)(=O)=O)cc1S(N)(=O)=O | -8.81% |

| SMILES | inhibition |
| --- | --- |
| O=C(CN1CCN(Cc2ccccc2)CC1)NC(c1ccccc1)c1ccccc1 | 26.9% |
| CC(=O)Nc1cc(C(=O)O)ccc1S(=O)(=O)c1ccc(Cl)cc1 | 83% (active) |
| Cc1nccc(-c2ccc(-n3c(C)ccc3C)cc2)n1 | 6.3% |
| O=S(=O)(c1cccc(-c2nnc3n2CCCCC3)c1)N1CCOCC1 | -26.9% |
| O=C(CS(=O)(=O)c1ccc(C(F)(F)F)cn1)NNC(=O)c1ccccc1 | -2.12% |
| COc1ccc(/C=C/CN2CCN(Cc3ccc(C)cc3)C(CCO)C2)cc1 (stereo not drawn) | -9.23% |
| Cc1ccc(-c2noc(CSc3nnnn3-c3ccccc3)n2)cc1 | 0.82% |
| CS(=O)(=O)c1ccc2nc(NC(=O)CN3CCCCCC3)sc2c1 | 55.1% (active) |
| Cc1ccc(-c2nn(-c3cccc(F)c3)cc2CNCCc2ccncc2)o1 | -20.2% |
| C=CCN(c1ccccc1C(=O)NCC(=O)OCC)S(=O)(=O)c1ccc(C)cc1 | -11.3% |
| COC(=O)c1c(C(=O)OC)c2n(c1C)CCS2 | -18.6% |
| COC(=O)C1=C(N)Oc2cc(C)[nH]c(=O)c2C1c1ccc(Cl)cc1 (stereo not drawn) | -43.4% |
| CCCCc1nnc(NC(=O)CSc2nc(N)cc(=O)[nH]2)s1 | -5.95% |
| COc1ccc(C(=O)Nc2cccnc2)cc1C(=O)Nc1cccnc1 | 14.7% |
| Cc1nn(C)c(C)c1Sc1ccccc1N | -33.5% |
| COc1ccc(CN(C)C(=S)Nc2ccc(Cl)cc2Cl)cc1 | -35.5% |
| CNC1(c2nnnn2-c2c(C)cccc2C)CCOC(C)(C)C1 (stereo not drawn) | -15.5% |
| COc1ccc(-c2csc3ncnc(Oc4ccc5c(C)cc(=O)oc5c4)c23)cc1 | 63.3% (active) |
| CN(C)c1ccc(/C=C/C(=O)c2ccc(O)cc2)cc1[N+](=O)[O-] | -2.27% |
| CCNCCC(=O)N1c2ccccc2Sc2ccc(NC(=O)OCC)cc21 | -12.2% |
| CC1(C)CC(=O)C=C(Nc2ccccc2)C1 | -54% |
| COc1ccccc1Cn1c(CO)nc2ccccc21 | -24.8% |
| Cn1cccc1/C=N/NC(=O)CNc1cccc2ccccc12 | -45.9% |
| Cc1ccc(S(=O)(=O)/N=C(/Nc2ccccn2)c2ccc(Cl)cc2)cc1 | 1% |

| SMILES | inhibition |
| --- | --- |
| CC(=O)c1nnn(-c2ccc(Cl)cc2C#N)c1C | 1.84% |
| Cc1ccc(C2C3=C(Nc4[nH]n(-c5ccccc5)c(=O)c42)c2ccccc2C3=O)cc1 (stereo not drawn) | 84.6% (active) |
| N#Cc1cccc(NC(=O)COC(=O)c2ccccc2C(=O)c2ccc(Cl)c([N+](=O)[O-])c2)c1 | -7.05% |
| COc1cccc(/C=N\NC(=O)C2=NNC(=O)C2C)c1O (stereo not drawn) | -128% |
| Cc1ccc(S(=O)(=O)/N=S(\C)C(C)C)cc1 (stereo not drawn) | 89.4% (active) |
| COc1ccc2[nH]c3c(=O)n(Cc4ccco4)cnc3c2c1 | 72.9% (active) |
| O=C(NNc1ccccc1Cl)C(O)(c1cccc(C(F)(F)F)c1)c1cccc(C(F)(F)F)c1 | 3.27% |
| O=[N+]([O-])c1cccc(Nc2c3ccccc3nc3ccccc23)c1 | -10.4% |
| CCS(=O)(=O)c1ccc(C(=O)NC)c(Cl)c1Cl | -26.1% |
| Cc1cccc(NC(=O)c2ccc3ccccc3n2)n1 | -24% |
| O=C(Cn1nnc(-c2ccccc2)n1)N/N=C/c1ccc(-c2ccc(Cl)cc2)o1 | 61% (active) |
| N#Cc1c(NCCO)ccc([N+](=O)[O-])c1NCCO | -25.7% |
| COC(=O)CCCC1=CC2=C(c3ccccc3)C(=O)C(C)(OC(=O)C3CCCC3)C(=O)C2=CN1c1ccc(OC)cc1 (stereo not drawn) | -60.4% |
| CCn1cc(C(=O)NCc2ccc3c(c2)OCO3)c2cc(OC)c(OC)cc2c1=O | 38.8% |
| O=C(O)CC1S/C(=N\N=C/c2ccccc2O)N(c2ccc(O)cc2)C1=O (stereo not drawn) | -24.9% |
| O=[N+]([O-])c1cc(Br)c(O)c(/C=N/Nc2nc3ccccc3s2)c1 | 85.8% (active) |
| COc1cccc(NC(=O)CN(C)C(C)C(=O)Nc2ccc(C#N)cc2)c1 (stereo not drawn) | -15.1% |
| O=c1[nH]c2cccnc2n1-c1ccc([N+](=O)[O-])cc1 | -13.5% |
| O=S(=O)(/N=C(/Nc1ccccn1)c1ccccc1)c1ccc(Cl)cc1 | -22.6% |
| NC1=NC[C@@H](Cc2ccc(O)cc2)N1CC1CCCCC1 | -44.1% |
| O=C(N/N=C/c1ccc([N+](=O)[O-])o1)c1cn(-c2ccccc2)nc1-c1ccc(F)cc1 | 25.7% |
